# According to PubChem BioAssay (Tox21):
# Where a structure was tested more than once in an assay, its records may differ in their call. Calls of active or inactive are those of the source. The call rests on the fitted dose curve.
# Biological target: Androgen receptor (Homo sapiens) (UniProt P10275)
# Assay: qHTS assay to identify small molecule agonists of the androgen receptor (AR) signaling pathway in the presence of an antagonist (AID 1259381); further: nearly all actives have a fitted effect of over 15% in size
# Conditions: MDA-kb2 MMTV-luciferase, AR agonist + nilutamide, 16 h; series mostly up to 92.4 µM; activation: at the top concentration
# Description: National Center for Advancing Translational Sciences [NCATS] NIH Chemical Genomics Center [NCGC] U.S. Environmental Protection Agency [EPA] National Institutes of Environmental Health Sciences [NIEHS] National Toxicology Program [NTP] Assay overview: Androgen receptor (AR) is an important member of nuclear receptor family. Its signaling plays a critical role in AR-dependent prostate cancer and other androgen related diseases. Considerable attention has been given in the past decades to develop methods to study and screen for the environmental chemicals that have the potential to interfere with metabolic homeostasis, reproduction, developmental and behavioral functions. Therefore AR binding assay for screening against androgen agonists and antagonists can be used to identify potential endocrine disruptors. MDA-kb2 cells (from ATCC, deposited by Wilson et al.) are human breast carcinoma cells that were stably transfected with a luciferase reporter gene under control of the MMTV promoter that contains response elements for both androgen receptor (AR) and glucocorticoid receptor (GR). This particular screening for measuring luciferase reporter gene activity using MDA-kb2 cells against Tox21 10K library compounds is a confirmation study on agonist mode screening in the presence of AR-antagonist compound (Nilutamide) at 3.0uM final concentration.
# Assay Protocol Summary: MDA-kb2 cells (cells cultured without CO2) were dispensed at 3,000 cells/well in 4uL of culture medium into white wall/solid-bottom 1536-well plates (Corning Life Sciences, Corning, NY) using a Multidrop Combi (Thermo Fisher Scientific Inc., Waltham, MA) dispenser. The assay plates were incubated at 37C and 0% CO2 for 5hr. One uL of 3.0uM (final concentration) Nilutamide or assay buffer was added using two separate tips of Flying Reagent Dispenser (FRD, Aurora Discovery, San Diego, CA). Then 23nL of compounds dissolved in DMSO at 15 concentrations and positive controls were transferred to the assay plates using a Pintool station (Wako, San Diego, CA). The assay plates were incubated at 37C and 0% CO2 for 16hr. For luciferase read, 4uL/well ONE-Glo reagent (Promega Corporation, Madison, WI) was added to each well of the assay plates using FRD. After 30min incubation at room temperature, the luminescence signal was measured using a ViewLux plate reader (PerkinElmer, Shelton, CT).
# On the % scale 0 is the no-effect control and ±100 the full control effect; potency means the concentration at half of the fitted maximal effect.
# Sequence of Androgen receptor (Homo sapiens) (P10275 whole entry, looked up): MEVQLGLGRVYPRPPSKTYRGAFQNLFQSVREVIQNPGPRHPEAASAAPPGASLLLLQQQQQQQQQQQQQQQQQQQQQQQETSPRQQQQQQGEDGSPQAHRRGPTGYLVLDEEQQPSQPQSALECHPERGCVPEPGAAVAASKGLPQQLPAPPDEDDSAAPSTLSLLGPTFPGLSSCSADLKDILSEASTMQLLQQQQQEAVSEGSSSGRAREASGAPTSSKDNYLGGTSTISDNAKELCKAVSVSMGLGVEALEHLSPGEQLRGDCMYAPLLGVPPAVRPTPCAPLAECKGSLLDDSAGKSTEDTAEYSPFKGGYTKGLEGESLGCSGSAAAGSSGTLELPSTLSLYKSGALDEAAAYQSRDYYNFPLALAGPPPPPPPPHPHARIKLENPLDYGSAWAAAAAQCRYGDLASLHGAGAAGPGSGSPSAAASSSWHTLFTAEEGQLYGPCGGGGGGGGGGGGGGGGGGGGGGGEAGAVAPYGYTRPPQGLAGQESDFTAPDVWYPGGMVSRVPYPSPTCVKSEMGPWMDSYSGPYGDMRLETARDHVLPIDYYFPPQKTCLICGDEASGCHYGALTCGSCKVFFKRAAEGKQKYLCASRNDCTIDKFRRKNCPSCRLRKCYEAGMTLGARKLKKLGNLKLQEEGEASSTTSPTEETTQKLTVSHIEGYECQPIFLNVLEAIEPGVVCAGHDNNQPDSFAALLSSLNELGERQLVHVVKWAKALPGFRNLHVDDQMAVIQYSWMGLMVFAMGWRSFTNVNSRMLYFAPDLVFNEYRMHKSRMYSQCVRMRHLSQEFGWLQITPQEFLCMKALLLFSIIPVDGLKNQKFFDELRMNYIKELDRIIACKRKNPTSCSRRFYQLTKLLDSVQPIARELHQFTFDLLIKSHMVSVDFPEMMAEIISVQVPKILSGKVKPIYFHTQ
SMILES,Potency,activation
CC#C[C@]1(O)CC[C@H]2[C@@H]3C[C@H](C)C4=CC(=O)CC[C@]4(C)[C@H]3CC[C@@]21C,237 nM (active),
O=C1C2(Cl)C3(Cl)C4(Cl)C(Cl)(Cl)C5(Cl)C3(Cl)C1(Cl)C5(Cl)C24Cl (stereo not given),13.5 µM (active) and inactive,
ClC1(Cl)C2(Cl)C3(Cl)C4(Cl)C(Cl)(Cl)C5(Cl)C3(Cl)C1(Cl)C5(Cl)C24Cl (stereo not given),,0.143% (inactive)
O=c1[nH]c2cc(Cl)ccc2n1C1CCNCC1,,-1.82% [at 42.5 µM] (inactive)
C[C@]12CC[C@H]3[C@@H](CCC4=CC(=O)CC[C@@H]43)[C@@H]1CC[C@@H]2OC(=O)CCc1ccco1,23.7 nM (active),
[Cl][Hg][c]1ccccc1,,-10.8% (inactive)
Oc1cc(Cl)c(Cl)c(Cl)c1Cl,,-10.6% (inactive)
CC(C)NCC(O)c1ccccc1Cl (stereo not given),,-0.872% [at 42.5 µM] (inactive)
CC(Cc1ccccc1)N(C)Cc1ccco1 (stereo not given),,1.12% [at 42.5 µM] (inactive)
O=[N+]([O-])C(Br)Br,,-3.55% (inactive)
CCC[CH2][Sn]([CH2]CCC)([CH2]CCC)[O][Sn]([CH2]CCC)([CH2]CCC)[CH2]CCC,,-10.6% [at 8.39 µM] (inactive)
CCO/N=C(\CC)C1=C(O)CC(c2c(C)cc(C)cc2C)CC1=O (stereo not given),,7.14% (inactive)
CC(C)=CC1C(C(=O)OC(C#N)c2cccc(Oc3ccccc3)c2)C1(C)C (stereo not given),,2.17% (inactive)
O=C1C(Cl)=C(Cl)C(=O)C(Cl)=C1Cl,inactive,
Nc1ccc(Cl)cc1C(=O)c1ccccc1F,,-1.86% [at 42.5 µM] (inactive)
C[C@H]1[C@H](c2ccc(Cl)cc2)SC(=O)N1C(=O)NC1CCCCC1,,-8.52% (inactive)
O=S1OCC2C(CO1)C1(Cl)C(Cl)=C(Cl)C2(Cl)C1(Cl)Cl (stereo not given),inactive,
O=NN(CCO)CCO,,2.2% (inactive)
N#Cc1c2ccccc2cc2ccccc12,,3.34% (inactive)
BrCCCBr,,11.9% (inactive)

SMILES,Potency,activation
COc1ccc(Cc2nccc3cc(OC)c(OC)cc23)cc1OC,,-10% [at 42.5 µM] (inactive)
N#CC(C#N)=NNc1cccc(Cl)c1,,-10.8% (inactive)
CCN1CCC2(CC1)COc1cc3c(cc12)N(C(=O)c1ccc(-c2ccc(-c4nnc(C)o4)cc2C)cc1)CC3,,-10% (inactive)
CC(=O)[O][Pb]([c]1ccccc1)([c]1ccccc1)[c]1ccccc1,,-11.2% (inactive)
CN(C)c1ccc(N)cc1,,-9.26% (inactive)
[O]=[Cr](=[O])([OH])[O][Cr](=[O])(=[O])[OH],inactive,
CCC(OC(C)=O)C(CC(C)NC)(c1ccccc1)c1ccccc1 (stereo not given),,-10.5% (inactive)
Fc1ccc(C(OCCN2CCN(CCCc3ccccc3)CC2)c2ccc(F)cc2)cc1,,-10.2% [at 42.5 µM] (inactive)
CC(C)N(C(=O)CCl)c1ccccc1,inactive,
CN(C)C(=S)SSC(=S)N(C)C,inactive,
CCNS(=O)(=O)C(F)(F)C(F)(F)C(F)(F)C(F)(F)C(F)(F)C(F)(F)C(F)(F)C(F)(F)F,,-4.27% (inactive)
CCCCCCCc1ccc(O)cc1,,0.624% (inactive)
Cc1nn(-c2cc(NS(C)(=O)=O)c(Cl)cc2Cl)c(=O)n1C(F)F,,1.51% (inactive)
CCCCCCC[CH2][Sn]([Cl])([Cl])[CH2]CCCCCCC,,-8.29% (inactive)
Nc1c(Cl)c(Cl)c(Cl)c(Cl)c1Cl,54500 nM (active),
COP(=O)(OC)O/C(=C\Cl)c1cc(Cl)c(Cl)cc1Cl,,-8.94% (inactive)
COc1ccc2c(c1OC)C(=O)O[C@@H]2[C@H]1c2cc3c(cc2CCN1C)OCO3,,-1.3% (inactive)
CCOP(=S)(OCC)SC(CCl)N1C(=O)c2ccccc2C1=O (stereo not given),,-4.2% (inactive)
O=c1[nH]c(Cl)c(Cl)cc1Cl,,4.15% (inactive)
CCOC(=O)Cc1ccccc1,,-1.4% (inactive)
